# Data from the supplement of paper PMC6555819.
# Experiments:
# Experiment in all cases: PBM binding z-score (relative to random genomic background probes); higher = stronger binding; sequences stand for … in GC…GCGATTGACAGCGTAGAATGAAGG
# [1] = tested on: FXR:RXRa (NR concentration 270 nM, RXRa partner concentration 90 nM)
# In short: (§1)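 Binding z-scores were set against random background probes. The data came from custom Agilent 4×180K protein-binding microarrays carrying double-stranded probes with 34-nt variable regions, incubated 1 h with ligand-free nuclear receptor dimers. Partner-specific antibodies detected binding, and scanned fluorescence was regression-normalized.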
# [2] = tested on: LXRa:RXRa (NR concentration 270 nM, RXRa partner concentration 90 nM)
# In short: as §1
# [3] = tested on: LXRa homodimer (NR concentration 270 nM)
# In short: as §1
# [4] = tested on: LXRb:RXRa (NR concentration 270 nM, RXRa partner concentration 90 nM)
# In short: as §1
# [5] = tested on: LXRb homodimer (NR concentration 270 nM)
# In short: as §1
# [6] = tested on: PPARa:RXRa (NR concentration 270 nM, RXRa partner concentration 90 nM)
# In short: as §1
# [7] = tested on: PPARg:RXRa (NR concentration 180 nM, RXRa partner concentration 90 nM)
# In short: as §1
# [8] = tested on: PPARg:RXRa 270nM:90nM, anti-RXR (NR concentration 270 nM, RXRa partner concentration 90 nM)
# In short: as §1
# [9] = tested on: PPARg:RXRa 30nM:10nM, anti-RXR (NR concentration 30 nM, RXRa partner concentration 10 nM)
# In short: as §1
# [10] = tested on: PPARg:RXRa 90nM:30nM, anti-RXR (NR concentration 90 nM, RXRa partner concentration 30 nM)
# In short: as §1
# [11] = tested on: PPARg:RXRa DBDmut IVT, anti-RXR (DBD mutation: RXRa K156A/R161A, NR concentration 270 nM, RXRa partner concentration 90 nM)
# In short: as §1
# [12] = tested on: PPARg:RXRa IVT, anti-PPARg (NR concentration 270 nM, RXRa partner concentration 90 nM)
# In short: as §1
# [13] = tested on: PPARg DBDmut:RXRa IVT, anti-PPARg (DBD mutation: PPARg1 K132A/R137A, NR concentration 270 nM, RXRa partner concentration 90 nM)
# In short: as §1
# [14] = tested on: PPARg DBDmut IVT, anti-PPARg (DBD mutation: PPARg1 K132A/R137A, NR concentration 270 nM)
# In short: as §1
# [15] = tested on: PPARg homodimer (NR concentration 180 nM)
# In short: as §1
# [16] = tested on: PXR:RXRa (NR concentration 270 nM, RXRa partner concentration 90 nM)
# In short: as §1
# [17] = tested on: PXR homodimer (NR concentration 270 nM)
# In short: as §1
# [18] = tested on: RARa:RXR (NR concentration 270 nM, RXRa partner concentration 90 nM)
# In short: as §1
# [19] = tested on: RARa homodimer (NR concentration 270 nM)
# In short: as §1
# [20] = tested on: RARb:RXRa (NR concentration 270 nM, RXRa partner concentration 90 nM)
# In short: as §1
Sequence,PBM binding z-score [1],PBM binding z-score [2],PBM binding z-score [3],PBM binding z-score [4],PBM binding z-score [5],PBM binding z-score [6],PBM binding z-score [7],PBM binding z-score [8],PBM binding z-score [9],PBM binding z-score [10],PBM binding z-score [11],PBM binding z-score [12],PBM binding z-score [13],PBM binding z-score [14],PBM binding z-score [15],PBM binding z-score [16],PBM binding z-score [17],PBM binding z-score [18],PBM binding z-score [19],PBM binding z-score [20]
TATACAGGGTCAAAGGCCACAGTACGAATGTCGA,7.15,6.26,2.88,5.26,2.68,6.52,9.43,8.36,7.28,8.74,2.84,5.48,3.56,1.95,3.1,4.85,0.619,7.09,1.53,4.45
AGTCAAAGTTCACTAGGTAACGTACGATTCAGCT,5.6,5.41,3.55,3.27,0.963,4.79,7.47,6.6,3.88,5.98,3.29,5.13,1.36,1.27,3.23,4.37,3.12,3.45,1.53,4.71
CGAACTAGGTCAAGGGCAGTGAATCTCCGCACGC,3.56,2.14,-0.0571,1.21,-0.428,4.64,8.03,6.75,4.74,6.89,7.67,8.29,1.07,0.971,1.46,1.14,-0.131,1.86,-0.096,4.13
ACTATTAGTTGAGACGCGGGCAACCGATAGGTTG,-0.0666,-0.0998,-0.325,-0.488,0.193,-0.624,0.371,-0.414,-0.25,-0.167,-0.288,-0.175,0.481,0.188,-0.291,-0.299,-0.208,-0.588,-0.0314,0.15
TGTATTAGTTGATTAGGGCAACCGAAACAGCGGA,0.242,0.0777,0.397,0.234,1.3,0.484,0.304,0.782,0.748,0.794,0.222,1.62,1.15,1.19,1.28,-0.072,0.169,0.311,1.53,0.862
CGTCAAAGTTCAACTAACGTAACGTAAAGCACGC,6.21,5.98,3.62,4.08,2.43,4.99,4.65,5.21,2.17,4.04,0.504,1.8,1.16,1.48,3.23,4.55,3.33,3.3,1.91,5.14
CAAACTAGGTCGCAGAGGTCAAAGTCCGTGCGTA,5.75,6.03,5.84,5.36,1.26,5.7,7.46,6.53,4.01,6.06,6.57,7.05,2.76,1.62,3.69,6.55,7.19,7.01,1.48,4.5
GCTGCTAGGTCAGGTTTGTCAGCTAACGGGTACG,0.8,0.465,-0.141,0.304,-0.389,0.943,0.265,0.692,-0.284,0.389,3.26,1.92,-0.625,-0.587,0.518,0.229,-0.27,0.51,-0.0516,2.95
CCAGACACGTGAGAAGGTAACTCAGCCTCGATTA,-0.22,-0.083,-0.348,-0.3,-0.11,-0.534,0.37,-0.804,-0.82,-0.704,-0.227,-0.531,-0.51,-0.51,0.168,-0.212,0.145,-0.206,0.356,-0.318
AGAATGAGGTTATTAAGATCAGTGAATTGCGGTC,1.66,1.74,0.236,1.27,0.0793,2.7,1.43,1.81,0.385,0.958,3.14,2.61,0.948,0.175,1.22,1.37,0.788,1.35,0.44,1.31
TCTTGTAGAACAGCAGGTTAAGAAAGCTGGCCAA,-0.25,-0.235,-0.708,-0.0015,-0.898,0.675,-0.134,1.17,2.2,1.9,1.67,0.554,-0.871,-0.593,-0.509,0.0552,-0.772,-0.0223,-1.16,0.0879
ATCTCTAGGTAACAAGTGCAGTGAAAGAGAGGAC,0.0619,0.181,-0.0829,-0.182,0.699,0.43,1.07,1.38,0.591,1.05,2.78,2.62,1.24,0.573,0.521,0.133,0.353,0.0235,0.451,0.586
CTTAGCAGGCCAATCTGGGTCACTCAAGGCTTGA,0.29,1.18,-0.362,0.386,-0.93,3.08,2.4,2.51,-0.0201,1.43,4.54,5.41,1.49,-0.595,0.867,0.661,-0.63,1.8,-0.332,1.46
CCTTGCAGGCCAGGGTCACTCAAGCATTTCGCTT,2.3,1.82,-0.569,1.99,-1.06,3.29,1.01,2.11,-0.339,1.02,1.64,1.87,-0.933,-1.48,0.75,2.65,-0.433,3.33,-0.43,2.79
